Reference: PubChem BioAssay (NCATS)
Values joined by “and” are separate entries in the source; they are usually repeats but may differ in a detail not shown here. Equal entries are not always repeated. Inconclusive results are not listed. Active and inactive are the calls of the source. Calls come from the whole dose curve.

Test: qHTS Assay for Lipid Storage Modulators (AID 1519); for activity change, negative = inhibition: % is set by controls: 0 for no effect and ±100 for the full control effect
Conditions: Drosophila S3 cells, BODIPY lipid droplet/cell ratio, laser cytometry, cells loaded with oleic acid
Source text: NIH Molecular Libraries Probe Production Centers Network [MLPCN]
NIH Chemical Genomics Center [NCGC]
Assay Submitter (PI): Beller, Mathias; Max-Planck-Institut fur Biophysikalische Chemie
NCGC Assay Overview: Storing lipids as a reservoir for energy or the anabolism of elementary metabolites is a common feature of probably all cells and is conserved from bacteria to humans. The universal cellular lipid storage organelle is the so-called lipid storage droplet (LD). Although ubiquitous, LDs share a simple structure composed of a hydrophobic core that harbors the storage lipids, which is shielded by a droplet-specific phospholipid monolayer to which proteins are attached. The current model of LD biogenesis involves an incorporation of the lipid core into the membrane leaflets of the endoplasmic reticulum (ER) followed by a subsequent budding-like maturation of a LD, which ultimately pinches off. Once released, LD volume can increase by localized lipogenesis or fusion of existing droplets. Storage lipids are re-mobilized enzymatically by lipase activity. Lipase regulation in the adipocyte is heavily studied and involves multiple components including catecholamine signaling, the LD-associated proteins Perilipin and comparative gene identification-58 (CGI-58) and at least two lipases named hormone sensitive lipase (HSL) and adipocyte triglyceride lipase (ATGL). LD regulation outside of the adipocyte is poorly understood and only few components are known. However, there is an urgent need to learn more about ectopic fat depots as mislocalized storage of lipids, for example in the liver or muscle, is an eminent health problem associated with insulin resistance or the metabolic syndrome. We developed a laser-scanning cytometer assay to enable 1,536-well screening and combined the results of the small molecules screen with an RNAi database based on lipid storage.
NCGC Assay Protocol Summary:
We dispensed 4 uL of cells at 1.25 x 10^6 cells/mL into LoBase Aurora COC 1,536-well plates (black walled, clear bottom) with a bottle-valve solenoid-based dispenser (Aurora) to obtain 5,000 cells/well. Triacsin C (Sigma-Aldrich T-4540), an inhibitor of long-chain fatty acyl CoA synthetase that blocks synthesis of triglycerides, was used as a positive control for lipid under-storage. A total of 23 nL of compound solution of different concentrations were transferred to the assay plates using a Kalypsys pin tool equipped with a 1,536-pin array containing 10-nL slotted pins (FP1S10, 0.457-mm diameter, 50.8 mm long; V&P Scientific). One microliter of oleic acid (400 uM) was added, and the plate was lidded with stainless steel rubber gasket lined lids containing pinholes. […] Fluorescence was detected by excitation of the fluorophores with a 488-nm laser on an Acumen Explorer (TTP Lab Tech). The total intensity in channel 1 (500-530 nm) reflected lipid droplet accumulation. […] The ratio of the total intensity in PMT channel 1 over total intensity of channel 3 was also calculated. Percent activity was computed relative to an internal control (100% inhibited lipid droplet deposition due to the presence of 20 uM Triacsin C), which was added to 32 wells/plate.

[1] = measured here: cell count channel max response
[2] = measured here: lipid channel max response

Row | SMILES | activity change, negative = inhibition (at 25.7 µM (top of the series)) | activity change, negative = inhibition (at 57.5 µM (top of the series)) | max response [1] | max response [2]
1 | O=C(O)c1cccnc1 | -4.1% (inactive) | 5.73% (inactive) | -11.4% and 15.3% | -16.2% and 21.7%
2 | CCn1cc(C(=O)O)c(=O)c2cc(F)c(N3CCNCC3)cc21 | 0.231% (inactive) | 8.94% (inactive) | -2.5% and 14.7% | -2.45% and 30%
3 | COc1cnc(NS(=O)(=O)c2ccc(N)cc2)nc1 | -0.0044% (inactive) | 4.6% (inactive) | -12.6% and 15.3% | -11.3% and 19.8%
4 | COc1ccc2c(c1)c(CC(=O)OCC(=O)O)c(C)n2C(=O)c1ccc(Cl)cc1 | 1.43% (inactive) |  | 9.96% | 10.1%
5 | Cc1cc(NS(=O)(=O)c2ccc(N)cc2)no1 | 0.06% (inactive) | 10.1% (inactive) | 8.41% and 20.8% | 8.63% and 34.6%
6 | CNNCc1ccc(C(=O)NC(C)C)cc1 | 1.45% (inactive) |  | -0.816% | 0.0882%
7 | Cc1cccc(Nc2ccncc2S(=O)(=O)NC(=O)NC(C)C)c1 | -1.07% (inactive) | 6.92% (inactive) | -3.68% and 16.7% | -4.97% and 28.2%
8 | NC(N)=NC(N)=NCCc1ccccc1 | -0.801% (inactive) |  | 4.96% | 5.89%
9 | CC[C@H](NC(C)C)[C@H](O)c1ccc(O)c2[nH]c(=O)ccc12 |  | -1.12% (inactive) | -20.9% | -21.9%
10 | CC(C)(C)NC(=O)[C@H]1CC[C@H]2[C@@H]3CC[C@H]4NC(=O)C=C[C@]4(C)[C@H]3CC[C@]12C |  | -0.33% (inactive) | -43.7% | -42.5%
11 | O=c1oc2c(O)c(O)cc3c(=O)oc4c(O)c(O)cc1c4c23 |  | 8.32% (inactive) | 18.5% | 32.6%
12 | NC(=O)N1c2ccccc2CC(=O)c2ccccc21 |  | 6.03% (inactive) | 10.2% | 19.4%
